Experimental data from PubChem BioAssay (NCATS).
Results filed as inconclusive are left out. A call without a number means that no potency is given here. For some assays here: Results with a measured potency or affinity are listed apart. Calls of active or inactive are those of the source. Unless noted, no rule for the calls is given here.

Legend:
[1] = Ebola virus entry assay, ratio channel
[2] = Ebola virus entry assay, green channel fluorescence
[3] = Ebola virus entry assay, reporter ratio channel; Channel type: primary
[4] = qHTS assay for measurement of the activity of small molecule inhibitors on Zika virus induced Caspase-3 activity in human iPSC derived neural progenitor cells (hNPCs) (AID 1224857; active = well fitted inhibition curve with a large enough effect; also: nearly all actives have a fitted effect of over 65% in size; also: potency is read from the fitted curve at half-maximal effect); details: hNPCs ZIKV-induced caspase-3/7, Caspase-Glo luminescence, 6 h; series mostly up to 45.7 µM
In short: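 Values are percent inhibition of virus-induced caspase-3/7 signal, scaled between uninfected cells and ZIKV-infected cells. Infection used 2 FFU/cell for 6 h after 1 h compound exposure.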

[5] = qHTS assay for measurement of the activity of small molecule inhibitors on Zika virus induced Caspase-3 activity in human astrocytoma cells (AID 1224859; active = well fitted inhibition curve with a large enough effect); details: SNB-19 ZIKV-induced caspase-3/7, luminescence, 6 h; series mostly up to 45.7 µM
In short: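 Compound added 1 h pre-infection; ZIKV 2 FFU/cell on SNB-19 cells, 6 h, 37 C/5% CO2. Caspase-Glo 3/7 luminescence; values as % inhibition of ZIKV-induced caspase activity.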

[6] = Ebola virus entry assay, blue channel (ratio component)

CO/C=C(/C(=O)OC)c1ccccc1Oc1cc(Oc2ccccc2C#N)ncn1
outcome [1]: inactive
outcome [2]: inactive
AC50 [3]: 31.6 µM (active)
Potency [4]: inactive
Potency [5]: inactive

O=[N+]([O-])c1c(Cl)c(Cl)cc(Cl)c1Cl
outcome [1]: inactive
outcome [2]: inactive
outcome [3]: inactive
outcome [6]: inactive
Potency [4]: inactive
Potency [5]: inactive

ClC1=C(Cl)[C@]2(Cl)[C@@H]3[C@@H]4C[C@@H]([C@H]5O[C@@H]45)[C@@H]3[C@@]1(Cl)C2(Cl)Cl
AC50 [1]: 5.62 µM (active)
outcome [2]: inactive
AC50 [3]: 5.62 µM (active)
outcome [6]: inactive
Potency [4]: inactive
Potency [5]: inactive

CC(C)Oc1cccc(NC(=O)c2ccccc2C(F)(F)F)c1
outcome [1]: inactive
outcome [2]: inactive
outcome [3]: inactive
outcome [6]: inactive
Potency [4]: inactive
Potency [5]: inactive

O=[N+]([O-])c1ccc([As](=O)(O)O)cc1
outcome [1]: inactive
outcome [2]: inactive
outcome [3]: inactive
outcome [6]: inactive
Potency [4]: inactive
Potency [5]: inactive

COc1nn(CSP(=S)(OC)OC)c(=O)s1
outcome [1]: inactive
outcome [2]: inactive
outcome [3]: inactive
outcome [6]: inactive
Potency [5]: inactive

CC1(C)CC/C(=C/c2ccc(Cl)cc2)C1(O)Cn1cncn1 (stereo not given)
outcome [1]: inactive
outcome [2]: inactive
outcome [3]: inactive
outcome [6]: inactive
Potency [4]: inactive
Potency [5]: inactive

C=CC(=O)NCNC(=O)C=C
outcome [1]: inactive
outcome [2]: inactive
outcome [3]: inactive
outcome [6]: inactive
Potency [4]: inactive
Potency [5]: inactive

COC(C)(C)CCCC(C)C/C=C/C(C)=C/C(=O)OC(C)C (stereo not given)
outcome [1]: inactive
outcome [2]: inactive
outcome [3]: inactive
outcome [6]: inactive
Potency [4]: inactive
Potency [5]: inactive

O=S(=O)(O)C(F)(F)C(F)(F)C(F)(F)C(F)(F)C(F)(F)C(F)(F)C(F)(F)C(F)(F)F
outcome [1]: inactive
outcome [2]: inactive
outcome [3]: inactive
outcome [6]: inactive
Potency [4]: inactive
Potency [5]: inactive

CC(C)(C)C(O)C(Oc1ccc(Cl)cc1)n1cncn1 (stereo not given)
outcome [1]: inactive
outcome [2]: inactive
outcome [3]: inactive
outcome [6]: inactive
Potency [4]: inactive
Potency [5]: inactive

CCOP(=O)(NC(C)C)Oc1ccc(SC)c(C)c1 (stereo not given)
outcome [1]: inactive
outcome [2]: inactive
outcome [3]: inactive
outcome [6]: inactive
Potency [4]: inactive
Potency [5]: inactive

CCC(C(=O)O)c1ccc(N2Cc3ccccc3C2=O)cc1 (stereo not given)
outcome [1]: inactive
outcome [2]: inactive
outcome [3]: inactive
outcome [6]: inactive

CC(C)NCC(O)c1ccc([N+](=O)[O-])cc1 (stereo not given)
outcome [1]: inactive
outcome [2]: inactive
outcome [3]: inactive
outcome [6]: inactive
Potency [4]: inactive
Potency [5]: inactive

Nc1ccc(Cl)cc1N
outcome [1]: inactive
outcome [2]: inactive
AC50 [3]: 35.5 µM (active)
outcome [6]: inactive
Potency [4]: inactive
Potency [5]: inactive

CCO/N=C(\CC)C1=C(O)CC(c2c(C)cc(C)cc2C)CC1=O (stereo not given)
outcome [1]: inactive
outcome [2]: inactive
outcome [3]: inactive
outcome [6]: inactive
Potency [4]: inactive
Potency [5]: inactive

Nc1ccc(Cl)cc1
outcome [1]: inactive
outcome [2]: inactive
outcome [3]: inactive
outcome [6]: inactive
Potency [4]: inactive
Potency [5]: inactive

O=C(O)CCCOc1ccc(Cl)cc1Cl
outcome [1]: inactive
outcome [2]: inactive
outcome [3]: inactive
outcome [6]: inactive
Potency [5]: inactive

Nc1ccc(N=Nc2ccccc2)cc1
outcome [1]: inactive
outcome [2]: inactive
outcome [3]: inactive
Potency [4]: 28.2 µM (active)

C=CCC1=C(C)C(OC(=O)C2C(C=C(C)C)C2(C)C)CC1=O (stereo not given)
outcome [1]: inactive
outcome [2]: inactive
outcome [3]: inactive
outcome [6]: inactive
Potency [4]: inactive
Potency [5]: inactive

O=C(Nc1ccccc1-c1ccc(Cl)cc1)c1cccnc1Cl
AC50 [1]: 22.4 µM (active)
outcome [2]: inactive
outcome [3]: inactive
outcome [6]: inactive
Potency [4]: inactive

S=c1[nH]c2ccccc2s1
outcome [1]: inactive
outcome [2]: inactive
outcome [3]: inactive
outcome [6]: inactive

C[N+](C)(C)CC(=O)O
outcome [1]: inactive
outcome [2]: inactive
outcome [3]: inactive
outcome [6]: inactive
Potency [4]: inactive

O=[N+]([O-])c1cc([N+](=O)[O-])c2ccccc2c1
outcome [1]: inactive
outcome [2]: inactive
outcome [3]: inactive
outcome [6]: inactive
Potency [4]: inactive
Potency [5]: inactive

OCCCc1ccccc1
outcome [2]: inactive
outcome [3]: inactive
outcome [6]: inactive

O=[N+]([O-])c1cccc(S(=O)(=O)NCCNS(=O)(=O)c2cccc([N+](=O)[O-])c2)c1
outcome [2]: inactive
outcome [3]: inactive
outcome [6]: inactive

O=C(O)CNC(=O)CNC(=O)CNC(=O)CSC(=O)c1ccccc1
outcome [2]: inactive
outcome [3]: inactive
outcome [6]: inactive

C=CCNC(N)=S
outcome [2]: inactive
outcome [3]: inactive
outcome [6]: inactive

CCCN(CCC)c1c([N+](=O)[O-])cc(S(N)(=O)=O)cc1[N+](=O)[O-]
AC50 [1]: 8.91 µM (active)
AC50 [3]: 8.91 µM (active)
Potency [4]: inactive
Potency [5]: inactive

O=C(O)CC(O)C(=O)O (stereo not given)
outcome [2]: inactive
outcome [3]: inactive
outcome [6]: inactive

CCN(CC)c1ccc(C(=C2C=CC(=[N+](CC)CC)C=C2)c2cc(S(=O)(=O)O)ccc2S(=O)(=O)[O-])cc1
outcome [2]: inactive
outcome [3]: inactive
outcome [6]: inactive

CCN1CCc2nc(N)oc2CC1
outcome [2]: inactive
outcome [3]: inactive
outcome [6]: inactive

CCOC(=O)c1cccnc1
outcome [2]: inactive
outcome [3]: inactive
outcome [6]: inactive

COc1ncnc(NS(=O)(=O)c2ccc(N)cc2)c1OC
outcome [2]: inactive
outcome [3]: inactive
outcome [6]: inactive

C[C@]12C[C@H](O)[C@H]3[C@@H](CCC4=CC(=O)CC[C@@]43C)[C@@H]1CC[C@@H]2C(=O)CO
outcome [2]: inactive
outcome [3]: inactive
outcome [6]: inactive

CN(C(=O)C(Cl)Cl)c1ccc(OC(=O)c2ccco2)cc1
outcome [2]: inactive
outcome [3]: inactive
outcome [6]: inactive

CCN(CC)CCc1nc(-c2ccccc2)no1
outcome [2]: inactive
outcome [3]: inactive
outcome [6]: inactive

CCN(CC)CCNC(=O)c1ccc(NC(C)=O)cc1
outcome [2]: inactive
outcome [3]: inactive
outcome [6]: inactive

[Cl][In]([Cl])[Cl]
outcome [2]: inactive

CCCCCCCCCCC(CO)CCCCCCCC (stereo not given)
outcome [2]: inactive
outcome [3]: inactive
outcome [6]: inactive

C/C(=C1\CCOC(=O)S1)N(C=O)Cc1cnc(C)nc1N
outcome [2]: inactive
outcome [3]: inactive
outcome [6]: inactive

O=C(O)Cc1ccccc1Oc1ccc(Cl)cc1Cl
outcome [2]: inactive
outcome [3]: inactive
outcome [6]: inactive

COc1ccc2cc(CCC(C)=O)ccc2c1
outcome [2]: inactive
outcome [3]: inactive
outcome [6]: inactive

CCCCCCCCCCCCCC[N+](C)(C)C
AC50 [1]: 25.1 µM (active)
AC50 [3]: 25.1 µM (active)

CCN1CCN(c2cc3c(cc2F)c(=O)c(C(=O)O)cn3C2CC2)CC1
outcome [2]: inactive
outcome [3]: inactive
outcome [6]: inactive

Nc1c(Cl)c(Cl)c(Cl)c(Cl)c1Cl
outcome [1]: inactive
outcome [3]: inactive
outcome [6]: inactive
Potency [4]: inactive
Potency [5]: inactive

NCCS
outcome [2]: inactive
outcome [3]: inactive
outcome [6]: inactive

CCCCCCCCOc1ccc(C(=O)c2ccccc2)c(O)c1
outcome [2]: inactive
outcome [3]: inactive
outcome [6]: inactive

COc1c(N2CCNC(C)C2)c(F)cc2c(=O)c(C(=O)O)cn(C3CC3)c12 (stereo not given)
outcome [2]: inactive
outcome [3]: inactive
outcome [6]: inactive

CCCCOC(=O)c1ccccc1C(=O)OCc1ccccc1
outcome [1]: inactive
outcome [3]: inactive
outcome [6]: inactive
Potency [4]: inactive
Potency [5]: inactive

CCOC(=O)c1c(C)n(C)c2ccc(O)cc12
outcome [2]: inactive
outcome [3]: inactive
outcome [6]: inactive

CC(C)CCCC(C)CCCC(C)CCCCC(C)CCCC(C)CCCC(C)C (stereo not given)
outcome [2]: inactive
outcome [3]: inactive
outcome [6]: inactive

Nc1nc2ccc([N+](=O)[O-])cc2s1
outcome [1]: inactive
outcome [3]: inactive

Cn1c(NCCN(CCO)CCCc2ccc([N+](=O)[O-])cc2)cc(=O)n(C)c1=O
outcome [2]: inactive
outcome [3]: inactive
outcome [6]: inactive

O=S(=O)(O)C(F)(F)C(F)(F)C(F)(F)C(F)(F)F
outcome [1]: inactive
outcome [3]: inactive
Potency [4]: inactive
Potency [5]: inactive

COc1ccccc1N1CCN(CC(O)COc2cc(OC)c(OC)c(OC)c2)CC1 (stereo not given)
outcome [2]: inactive
outcome [3]: inactive
outcome [6]: inactive

CCOC(=O)C(=O)CCCCCCl
outcome [2]: inactive
outcome [3]: inactive
outcome [6]: inactive

CN1Cc2cc(C(=O)N3CCC(C4CCNCC4)CC3)ccc2N[C@@H](CC(=O)O)C1=O
outcome [2]: inactive
outcome [3]: inactive
outcome [6]: inactive

Nc1cccc2c(N)cccc12
outcome [1]: inactive
AC50 [3]: 35.5 µM (active)

CC(=O)[O][Hg][c]1ccccc1
AC50 [1]: 4.47 µM (active)
AC50 [3]: 4.47 µM (active)
Potency [4]: inactive

C[C@@H](N)C(=O)O
outcome [2]: inactive
outcome [3]: inactive
outcome [6]: inactive

CC(=O)Oc1ccccc1C(=O)O
outcome [2]: inactive
outcome [3]: inactive
outcome [6]: inactive

c1ccc2[nH]ccc2c1
outcome [2]: inactive
outcome [3]: inactive
outcome [6]: inactive

Cc1ccccc1N=Nc1ccc(N=Nc2c(O)ccc3ccccc23)c(C)c1
outcome [2]: inactive
outcome [3]: inactive
outcome [6]: inactive

Nc1ccc(S(=O)(=O)Nc2ccccc2)cc1
outcome [2]: inactive
outcome [3]: inactive
outcome [6]: inactive

C#CC(C)(CC)OC(=O)c1ccccc1C(=O)O (stereo not given)
outcome [2]: inactive
outcome [3]: inactive
outcome [6]: inactive
